Laboratory results reported in PubChem BioAssay AID1347076 (National Center for Advancing Translational Sciences (NCATS), 2019).
In all, about 400,000 compounds went through this assay and about 13,000 (3.2%) were called active. Entries that show only a call come without a potency. About 18% were inconclusive and are not listed. Calls follow the shape of the dose curve; as a rule, active = well fitted cell-killing curve with a large enough effect; inconclusive = small, poorly fitted or top-dose-only effect, or effect the other way; inactive = flat fitted curve, though single readings scatter. Many of the other results were omitted from the sample, so actives are more common in it than they were.

test: qHTS assay for MDR1-selective chemotherapeutics: Primary screen using the drug-selected MDR subline cells KB-V1; details: KB-V1 MDR cells viability, CellTiter-Glo, 72 h; series mostly up to 46.1 µM; also: nearly all actives have a fitted effect of over 60% in size
Outline: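 qHTS viability screen in drug-selected KB-V1 MDR cells: 72 h compound treatment at 37 degrees C, ATP luminescence end point.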
Potency is read from the fitted curve at half-maximal effect.

SMILES	Potency
CC(C)CCNC(=O)c1[nH]c(C(F)(F)F)nc1-c1ccccc1	inactive
CCOC(=O)c1cn(Cc2cccc(C)c2)nn1	inactive
Cc1ccc(OCC(=O)NNC(=S)NCc2ccccc2)cc1	inactive
COc1cc(OC)c(/C=C/c2ccnc3ccccc23)c(OC)c1	inactive
CCc1cc2c(N3CCN(c4nnc(CC)s4)CC3)ncnc2s1	3.66 µM (active)
Cc1nc(NC(=O)CN(C)S(=O)(=O)c2ccc(Cl)cc2)sc1C	14.6 µM (active)
CCN(CC)S(=O)(=O)c1ccc(N2CCOCC2)c(NC(=O)C2COc3ccccc3O2)c1 (configuration not stated)	inactive
CCCc1c(C)nc2scc(-c3ccc(Cl)cc3)n2c1=O	inactive
CCOC(=O)c1nn(-c2cccc(C)c2)cc1C(=O)c1ccccc1	14.6 µM (active)
N#Cc1ccc(-c2ccc3nccn3c2)cc1	inactive
COc1cccc(C(=O)Nc2ccc(N3CCCC3)cc2)c1	5.8 µM (active)
N#Cc1ccc(Oc2ccc(C(F)(F)F)cc2NC(=O)c2ccc(F)cc2)cc1	inactive
CCc1noc(C)c1C(=O)OCC(=O)c1ccc(NC(=O)CC(C)C)cc1	inactive
Cc1cc(C)c2c(=O)n3c(nc2c1)C(CC(C)C)NC(=O)c1cc2ccccc2cc1-3 (configuration not stated)	inactive
COc1ccc(OC)c(NC(=O)c2cc(-c3cc(F)ccc3OCC3CCCO3)n[nH]2)c1 (configuration not stated)	inactive
Cc1ccc(C(=O)NCCNC(=O)c2cnccn2)cc1	inactive
Cc1nonc1NC(=O)c1oc2ccccc2c1C	inactive
Cn1c(C(=O)NCCCN2CCN(c3cccc(Cl)c3)CC2)cc2c(=O)n(C)c3ccccc3c21	inactive
COC(=O)c1c(C)[nH]c(C(=O)NCCc2ccc(S(N)(=O)=O)cc2)c1C	inactive
COc1ccc(NC(=O)c2ccc3nc(CCc4ccccc4)oc3c2)c(OC)c1	inactive
COc1ccc(CN2C(=O)C(CC(=O)NC3CCCCC3)CC(C(=O)N3CCOCC3)=C2C)cc1 (configuration not stated)	inactive
Cc1nn(-c2ccccc2)c(Cl)c1C(=O)Nc1ccccc1	inactive
Cc1ccc(Cc2cnc(NC(=O)/C(C#N)=C/c3ccc(-c4cccc([N+](=O)[O-])c4)o3)s2)cc1	18.4 µM (active)
CNC(=S)N/N=C/c1cn(Cc2ccc(C)cc2)c2ccccc12	16.4 µM (active)
N#Cc1ccc[n+](CC(=O)c2ccc(F)cc2)c1	inactive
Cc1nnc(NC(=O)CSc2nc(C3CCCCC3)nc3ccccc23)s1	inactive

SMILES	Potency
Cc1ccc(C(=O)Nc2ccc(OCc3cc(=O)n4c5c(sc4n3)CCCC5)cc2)cc1	inactive
COc1cccc(C(O)c2nc(-c3ccc(C)c(C)c3)cs2)c1 (configuration not stated)	inactive
O=Nc1c(O)cc(O)c2ccccc12	inactive
COc1cc(C(=O)N2CCOC23CCN(Cc2ccccc2)CC3)cc(OC)c1OC	inactive
CSc1nc(-c2ccccc2)nc(C(Cl)Cl)n1	11.6 µM (active)
Cc1[nH]c2ccccc2c1C(=O)CN1CC(C)CC(C)C1 (configuration not stated)	inactive
COc1cc2ccccc2cc1C(=O)Nc1ccc(NC(=O)c2cccs2)cc1	inactive
COc1ccc(CCNC(=O)Cn2c(=O)n(-c3ccccc3)c(=O)c3c(C)c(C)sc32)cc1OC	inactive
Cc1cccc(C(=O)Nc2ccccc2N2CCN(c3ccc(F)cc3)CC2)c1	inactive
Cc1ccc(-c2nc(COC(=O)c3c(C)noc3C)cs2)cc1	23.1 µM (active)
CC(=O)Nc1ccc2nc(SCCOc3cc(C)cc(C)c3)sc2c1	inactive
COc1cccc(Nc2nc(N)c([N+](=O)[O-])c(NCc3ccco3)n2)c1	inactive
Cc1cc(-c2n[nH]c(=S)n2/N=C/C(Br)=C/c2ccccc2)n[nH]1	10.3 µM (active)
Cc1ccc(C(=O)CSc2nc(-c3ccccc3)nc3c2CCCC3)c(C)c1	inactive
COc1ccc(C(C)(C)C)cc1NC(=O)CN(C)C1=NS(=O)(=O)c2ccccc21	inactive
CC(C)CN1CCC1(C)C(=O)Nc1ccc(OC(F)F)cc1 (configuration not stated)	inactive
CC1(C)CN(CCc2ccccc2)C(=O)[C@H]1CC(=O)Nc1ccc(Br)cc1	inactive
COC(=O)[C@]12CCCCC=C1N(Cc1cccc3ccccc13)C(=O)[C@H](CC(=O)N1CCOCC1)C2	inactive
CN(c1ccccc1)S(=O)(=O)c1ccc(C(=O)NCCc2ccccc2)cc1	inactive
N#Cc1ccc(OC2=NS(=O)(=O)c3ccccc32)cc1	inactive
CC(=O)Nc1ccc2c3c(ccc([N+](=O)[O-])c13)CC2	inactive
CC(C)Oc1cc(F)ccc1-c1cc(C(=O)Nc2ccc(F)cc2)[nH]n1	inactive
COC(=O)C[C@@H]1C=C[C@@H](NC(=O)c2cccnc2)[C@@H](CO)O1	inactive
CC1(Oc2ccccc2-c2ccno2)CCN(Cc2ccc(-c3ccccc3)o2)C1 (configuration not stated)	inactive
CS(=O)(=O)Nc1ccc(C(=O)N2CCCC2)cc1	inactive
COc1ccccc1CNC(=O)c1ccc(N(C)S(=O)(=O)c2ccc(C)cc2)cc1	inactive

SMILES	Potency
Cc1ccc(S(=O)(=O)N(C)CC(=O)NCC(c2ccc(F)cc2)N2CCOCC2)cc1 (configuration not stated)	inactive
CC(C)(C)c1ccc(S(=O)(=O)NC(=O)C2(C)CCN2C(=O)CC2CC2)cc1 (configuration not stated)	inactive
COc1cccc(CNC(=O)Cc2csc3nc(-c4ccccc4)cn23)c1	inactive
CC(=O)c1ccc(NC(=O)c2ccc3c(Cl)c4c(nc3c2)CCCC4)cc1	16.4 µM (active)
COc1ccc2c(c1)CCCO[C@]21O[C@H](CCO)C[C@H](O)[C@H]1O	inactive
Cc1ccc(NC(=O)CNCc2ccccn2)cc1S(=O)(=O)N(C)C	inactive
Cc1ccc(Cc2c(-c3ccc(Cl)cc3)nc3c4ccccc4ccn23)cc1	inactive
Cc1ccc(S(=O)(=O)n2nc(C)c(S(=O)(=O)N3CCCCCC3)c2C)cc1	inactive
COc1cccc(CNC(=O)c2cccnc2Sc2ccc(Cl)cc2)c1	inactive
CN1CCN(S(=O)(=O)c2ccc(NC(=O)c3ccco3)cc2)CC1	inactive
CN(C)c1cccc(C(=O)Nc2nc3ccc(S(=O)(=O)NC(C)(C)C)cc3s2)c1	20.6 µM (active)
O=C(NCC1CCCO1)c1ccc2ccccc2n1 (configuration not stated)	inactive
CCCc1nc2ccccc2c(=O)n1/N=C/c1ccc(O)c(O)c1	inactive
O=C1c2ccccc2C(=O)N1CCCCCCN1C(=O)c2ccccc2C1=O	inactive
Cc1cc(NC(=O)CSc2nnc(-c3ccco3)n2N)no1	inactive
Cc1ccc(NS(=O)(=O)c2ccc(C(C)(C)C)cc2)cn1	inactive
CC1Cc2ccccc2N1C(=O)CSc1nnc(C2CC2)n1C (configuration not stated)	inactive
COc1ccccc1N=Cc1c(O)c2ccccc2oc1=O	inactive
COc1ccc(CCNC(=O)c2cc(-c3ccc4c(c3)OCO4)on2)cc1OC	inactive
COC(=O)CCCCC1=CCC2C(=O)C=C(O)C2C1 (configuration not stated)	inactive
CN1CCN(c2ccncc2S(=O)(=O)N2CCCC2)CC1	inactive
COc1ccc(NC(C(=O)Nc2cccc(C(C)=O)c2)c2ccccc2)cc1 (configuration not stated)	4.61 µM (active)
Cc1ccc2sc(N(Cc3cccnc3)C(=O)C3COc4ccccc4O3)nc2c1C (configuration not stated)	inactive
CCc1nc2c(OCC(=O)C(C)(C)C)cccn2c1N(C)C(=O)c1ccccc1F	inactive
CCc1ccc(OC2(C)CCN(CCOc3ccc(C)cc3)C2)cc1 (configuration not stated)	inactive
Brc1ccc(-c2noc(-c3ccccc3)n2)o1	inactive

SMILES	Potency
CCc1nc2ccc(C(=O)NC3CCN(Cc4ccccc4)CC3)cn2c1N(C)CCN1CCOCC1	inactive
Cc1ccc(NC(=O)Cn2cccc2C2=NC(c3ccccc3)CO2)c(C)c1 (configuration not stated)	16.4 µM (active)
Cc1ccccc1-n1nnnc1SCCCC(=O)c1ccc(F)cc1	6.51 µM (active)
Nc1cccc(CCc2nc3ccccc3[nH]2)c1	inactive
CCOc1ccc(CCN2C(=O)C(=O)N([C@@H](CC(C)C)CN3CCC[C@H]3CN3C(=O)C(=O)NC[C@@H]3Cc3ccccc3)C[C@@H]2CC(C)C)cc1	inactive
Cc1cccc(C(=O)OCC(=O)Nc2sccc2C(N)=O)c1C	inactive
Cc1ccccc1OS(=O)(=O)c1cccc([N+](=O)[O-])c1	inactive
CN[C@H]1C[C@H]2c3cc(Oc4ccccc4C)ccc3CCN2C(=O)[C@H]1[C@H](C)O	inactive
O=C(CSc1nccn1Cc1ccc(Cl)cc1)NCc1ccccc1	inactive
Nc1cc(=O)c2[nH]cnc2[nH]1	inactive
COc1ccc(CCNC(=O)CCCCn2c(=O)c3ccccc3n(Cc3ccccc3C)c2=O)cc1OC	inactive
CN(C)C(CNC(=O)c1cc2ccccc2o1)c1ccccc1 (configuration not stated)	16.4 µM (active)
C=C1C(=O)[C@]23C[C@H]1CCC2[C@@]1(C)C(C[C@@H]3O)[C@](C)(C(=O)O)CC[C@@H]1O (some centres not stated)	inactive
Cc1[nH]c2c(C(=O)N3CCCC(CCC(=O)NCc4ccccc4F)C3)cccc2c1C (configuration not stated)	16.4 µM (active)
CCc1nc2c(OCCOc3ccccc3)cccn2c1N(C=O)Cc1ccc(OC)cc1	inactive
Nc1cc(C(=O)N2CCN(c3ccccc3Cl)CC2)ccc1N1CC2CC(C1)c1cccc(=O)n1C2 (configuration not stated)	inactive
Cc1nn(-c2ccc(F)cc2)c(-n2cccc2)c1C(=O)N1CCN(c2ccccc2)CC1	20.6 µM (active)
COC(=O)[C@]12CCCCC=C1N(Cc1ccco1)C(=O)[C@H](CC(=O)NCCCCc1ccccc1)C2	inactive
O=C(NCCN1CCOCC1)c1ccc2c(c1)N(Cc1cccc(Cl)c1)C(=O)c1ccccc1S2(=O)=O	inactive
CCCCCc1c(Cc2ccccc2)ncn1CCc1ccccc1OC	inactive
Cc1nn(Cc2ccc(Cl)cc2)c(Cl)c1/C=N/NC(=O)CNc1ccccc1F	3.26 µM (active)
COc1ccc(C(CNC(=O)CSc2ccccc2)N2CCOCC2)cc1 (configuration not stated)	inactive
N#Cc1c(-c2ccccc2)nc(SCc2cccc(C(F)(F)F)c2)[nH]c1=O	inactive
O=S(=O)(NCC(c1ccco1)N1CCOCC1)c1cc(F)ccc1F (configuration not stated)	inactive
